Source: PMC4336329 (PLoS ONE, 2015)
The campaign covered roughly 310,000 compounds. About 14,000 (4.5%) showed an effect of 50% or more. The effect is printed as a negative number. The sample holds strong results, similar compounds and a random draw of the others, so the mix is not that of the screen.

The molecules below were run against human ether-à-go-go-related gene (hERG) potassium channel (human, UniProt Q12809) (assay: primary screen, population patch clamp on CHO cells stably expressing hERG; higher = less effect of the substance).
Sequence of human ether-à-go-go-related gene (hERG) potassium channel (Q12809 whole entry, looked up): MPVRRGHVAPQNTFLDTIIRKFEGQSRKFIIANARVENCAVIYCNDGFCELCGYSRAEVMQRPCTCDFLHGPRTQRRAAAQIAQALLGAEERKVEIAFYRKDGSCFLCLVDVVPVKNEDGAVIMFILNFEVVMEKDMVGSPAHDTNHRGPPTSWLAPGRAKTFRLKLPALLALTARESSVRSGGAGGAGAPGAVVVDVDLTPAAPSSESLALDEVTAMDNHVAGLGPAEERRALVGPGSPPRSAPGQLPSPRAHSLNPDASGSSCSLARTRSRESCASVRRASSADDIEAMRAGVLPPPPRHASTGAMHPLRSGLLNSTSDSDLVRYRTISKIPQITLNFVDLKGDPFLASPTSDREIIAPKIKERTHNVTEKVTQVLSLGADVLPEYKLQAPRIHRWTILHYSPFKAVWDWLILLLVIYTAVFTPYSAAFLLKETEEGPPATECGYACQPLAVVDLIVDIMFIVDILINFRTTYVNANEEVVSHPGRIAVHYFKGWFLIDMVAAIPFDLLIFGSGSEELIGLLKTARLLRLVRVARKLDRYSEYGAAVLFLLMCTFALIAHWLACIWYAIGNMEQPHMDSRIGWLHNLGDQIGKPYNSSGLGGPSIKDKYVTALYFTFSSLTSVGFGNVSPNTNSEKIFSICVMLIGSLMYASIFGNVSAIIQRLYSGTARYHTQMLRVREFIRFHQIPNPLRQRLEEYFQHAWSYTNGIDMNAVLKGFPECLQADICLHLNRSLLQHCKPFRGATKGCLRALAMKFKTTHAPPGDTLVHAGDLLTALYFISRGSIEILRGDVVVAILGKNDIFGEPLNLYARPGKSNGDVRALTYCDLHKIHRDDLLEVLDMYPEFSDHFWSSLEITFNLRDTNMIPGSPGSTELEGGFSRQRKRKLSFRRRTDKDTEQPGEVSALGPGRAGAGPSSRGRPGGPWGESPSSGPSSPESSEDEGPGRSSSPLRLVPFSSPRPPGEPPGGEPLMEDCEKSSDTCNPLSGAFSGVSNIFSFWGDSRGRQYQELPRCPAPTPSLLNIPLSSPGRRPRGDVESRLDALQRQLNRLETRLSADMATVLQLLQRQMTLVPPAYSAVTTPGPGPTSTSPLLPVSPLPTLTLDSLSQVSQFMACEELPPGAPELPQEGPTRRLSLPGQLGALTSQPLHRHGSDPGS
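Note: peak tail current of the secondary pulse compared with the same well before compound.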

Row | Compound | hERG current change (%, negative = inhibition) at 10uM
1 | CCOc1ccc2nc(NS(=O)(=O)c3cccs3)sc2c1 | 20.8%
2 | O=C(c1cnc2ccccc2n1)N1CCN(c2ccc(C(F)(F)F)cn2)CC1 | -17.1%
3 | CCN1CCN(c2nc(Nc3cccc(C)c3)nc(N)c2[N+](=O)[O-])CC1 | -70.2%
4 | O=C(Cc1ccccc1)N/N=C/c1ccccc1Cl | 2.14%
5 | CSc1nnc(-c2ccco2)c(-c2ccco2)n1 | 2.75%
6 | O=C(COC(=O)/C=C/c1ccc(OC(F)F)cc1)NCCN1C(=O)CSC1=O | -60.8%
7 | O=C(CSc1ncccn1)NCc1ccc2c(c1)OCO2 | 11.9%
8 | COc1ccc2cnn(-c3ccc(OC(F)(F)F)cc3)c(=O)c2c1OC | -6%
9 | NS(=O)(=O)c1ccc(CCNC(=O)CSc2nc3ccccc3c(=O)n2CCC(=O)N2CCCCC2)cc1 | 19.8%
10 | O=C(c1ccc2c(=O)n3c(nc2c1)CCC3)N1CCN(S(=O)(=O)c2cccc(F)c2)CC1 | -4.8%
11 | COc1ccccc1Nc1nc(N)nc(CN2CCC(Cc3ccccc3)CC2)n1 | -84.5%
12 | CCc1cc(CNC(=O)c2ccc(OC3CCN(CCc4ccccc4)CC3)cc2)on1 | -75.5%
13 | O=C(CSc1nnc(NC(=O)c2ccccc2C(=O)O)s1)Nc1ccccc1Cl | 24%
14 | CC(CCc1ccccc1)NCC(O)c1ccc(O)c(C(N)=O)c1.Cl (centres unmarked) | -30.6%
15 | O=C(CN1CCC(C(=O)c2ccc(F)cc2)CC1)Nc1ccccc1Cl | -20.5%
16 | CCCOc1cccc(C2C(C(=O)c3ccc(C)o3)=C(O)C(=O)N2CCN2CCOCC2)c1 (centres unmarked) | 10.5%
17 | O=C(CSc1nnc(-c2ccncc2)n1Cc1ccco1)c1ccc(Cl)cc1 | -46%
18 | COc1ccc(CC(=O)N/N=C(/C)CC(=O)N(C)c2ccccc2)cc1 | 9.63%
19 | Cc1ccc(Cl)cc1NC(=S)N(CCCN1CCOCC1)Cc1ccco1 | -28.5%
20 | Cl.NS(=O)(=O)c1ccc(CCNCc2cccs2)cc1 | 4.04%
21 | N#Cc1c(N)oc(-c2ccco2)c1-c1ccco1 | 1.98%
22 | CC(C(=O)Nc1ccc(C#N)cc1)N(C)Cc1cccs1 (centres unmarked) | -56.7%
23 | CCCCN(C)Cc1c(C)[nH]c2ccc(OCC)cc2c1=O | -39.9%

Row | Compound | hERG current change (%, negative = inhibition) at 10uM
24 | CCn1cc(C(=O)Nc2ccc(C)cc2[N+](=O)[O-])c(C)n1 | 5.23%
25 | CCOc1cc(C2Nc3ccccc3C(=O)N2c2ccccc2)c(Br)cc1OCC(=O)O (centres unmarked) | -53.8%
26 | CCOc1ccc(Br)cc1S(=O)(=O)Nc1cccc(S(=O)(=O)N(CC)CC)c1 | -4.53%
27 | COCCCN(C)C1CCN(C(=O)Nc2ccc(F)cc2)CC1 | -28.8%
28 | N#CCCn1[nH]c(-c2ccccc2)cc1=O | 5.16%
29 | CCCCN(CCCC)C(=O)c1cc(Cl)ccc1[N+](=O)[O-] | -1.4%
30 | CCCCCCCN1CCC(=O)N([C@H](CO)CC(C)C)CC1 | -63%
31 | COc1ccc(C(=O)Nc2nc3ccccc3s2)cc1OC | -65.8%
32 | O=C(NCC1CCCO1)c1ccc(Oc2ccc([N+](=O)[O-])cc2Cl)cc1 (centres unmarked) | -41.6%
33 | CN1[C@@H]2CC[C@H]1CC(OC(=O)c1c[nH]c3ccccc13)C2.Cl (some centres unmarked) | -48.1%
34 | CC(C)n1c(SCC(=O)N2CCCC2)nc2c1c(=O)n(C)c(=O)n2C | -5.03%
35 | CC(C(=O)Nc1ccc(OCc2ccccc2)cc1)N1CCCC1 (centres unmarked) | -21.6%
36 | CC(=O)c1ccc(NC(=O)C2CC2c2ccccc2)cc1 (centres unmarked) | 3.25%
37 | COc1ccc2c(c1)c1ccccc1n2C | 11%
38 | Cc1ccc(NC(=O)c2ccc(CSc3nnnn3C)cc2)cc1 | -15.3%
39 | CC(C)[C@@H](C(=O)NC1CCN(Cc2ccccc2)CC1)N1C(=O)N2CCc3c([nH]c4ccccc34)[C@@]2(C)C1=O | -74.6%
40 | CC(C)CCCN1C(N(C)C)=NC[C@@H]1Cc1ccccc1 | -24.9%
41 | O=C(Nc1ccccc1N1CCOCC1)c1ccncc1 | -1.93%
42 | Cc1cccc(CCNCc2cc3ccc(C)cc3[nH]c2=O)c1 | -77.3%
43 | Cc1cccn2c(=O)c3cc(C(=O)NCC(C)C)sc3nc12 | -3.21%
44 | Cc1ccc(Cl)cc1N1CCN(C(=O)c2ccc(CS(=O)Cc3ccc(Cl)cc3)o2)CC1 (centres unmarked) | 13.9%
45 | CN1CCC(OC(=O)Cc2ccc(Cl)cc2)CC1.Cl | -11%
46 | O=C(c1ccccc1)c1ccc(OC(=O)N2CCCC2)cc1 | -11%

Row | Compound | hERG current change (%, negative = inhibition) at 10uM
47 | CCCCn1c(O)c(C(CC)=NCCN2CCCCC2)c(=O)[nH]c1=O | -53.6%
48 | Cc1ccc(C(=O)N/C(=C\c2ccco2)C(=O)NCCCN2CCOCC2)cc1C | -12.7%
49 | O=C(O)c1ccc(-n2nnnc2SCc2cccc(Br)c2)cc1 | 13.2%
50 | O=C(NCCN1CCN(C(=O)c2cccs2)CC1)C(=O)Nc1ccc(Br)cc1 | -73.7%
51 | O=C(Nc1nnc(C2=COCCO2)o1)c1cccc(F)c1 | 16.7%
52 | Cc1ccn(CCC(=O)O)n1 | 26.6%
53 | O=C(CN1CCCCCC1)Nc1cccc(NC(=O)CN2CCCCCC2)c1 | 13%
54 | Cc1ccc(NC(=O)CCNC(=O)c2ccc([N+](=O)[O-])cc2)cc1S(=O)(=O)N1CCOCC1 | -47.4%
55 | CS(=O)(=O)N(CC(=O)N1CCN(Cc2ccccc2)CC1)c1cccc(F)c1 | -36.3%
56 | COc1ccc(OC)c(CN2CCN(Cc3cc(=O)oc4cc(O)ccc34)CC2)c1 | -74.8%
57 | CCN1CCN(C(c2ccc(OC)cc2)C(O)C(=O)c2c[nH]c3ccccc23)CC1 (centres unmarked) | -69%
58 | OC(COc1ccc(CNCc2cccnc2)cc1)CN1CCc2ccccc2C1 (centres unmarked) | -13.5%
59 | Cc1nn(C)c(C(=O)N2CCN(C(=O)c3ccco3)CC2)c1[N+](=O)[O-] | 8.95%
60 | COc1cccc(CNC(=O)C2CCC(=O)N(CCc3cccc(F)c3)C2)c1 (centres unmarked) | -13%
61 | O=C(C1=C[C@H](c2ccc3c(c2)OCO3)C[C@H](OCc2ccc(CO)cc2)O1)N1CCN(Cc2ccc3c(c2)OCO3)CC1 | -17.2%
62 | COc1ccccc1CCNC(=O)/C(=C/c1cccnc1)NC(=O)c1ccccc1 | -33.9%
63 | Cc1noc(C)c1COC(=O)c1ccc(N(C)C)cc1 | -9.83%
64 | O=C(NC(=S)N1CCN(c2ccc([N+](=O)[O-])cc2)CC1)c1ccccc1F | -25.8%
65 | COc1ccc2c(c1)c(C(=O)O)c(C)n2C(C)C | 13.3%
66 | COc1ccc(C2=NC(C)(C)Cc3cc(OC)c(OC)cc32)cc1 | -44%
67 | CCCn1c(=N)c(S(=O)(=O)c2ccccc2)cc2c(=O)n3ccccc3nc21 | -15.6%
68 | CCCOC(=O)C(C)n1cnc2scc(-c3ccc(C)cc3)c2c1=O (centres unmarked) | 6.79%
69 | COc1ccc(NC(=O)CN2C(=O)C(C)Oc3ccccc32)c(OC)c1 (centres unmarked) | -10.4%

Row | Compound | hERG current change (%, negative = inhibition) at 10uM
70 | O=C(Cc1ccc(Cl)cc1)N1CCN(c2ccccc2)CC1 | -12.2%
71 | Cc1cc(Nc2c(C)n(C)n(-c3ccccc3)c2=O)n2c(nc3cc(F)c(F)cc32)c1C#N | 19.2%
72 | Cc1ccc(NS(=O)(=O)c2ccc(Cl)c(C(=O)Nc3ccccc3-c3nc4ccccc4[nH]3)c2)cc1C | 17.2%
73 | CC(C(=O)N1CCN(c2ccccc2F)CC1)c1ccc([N+](=O)[O-])cc1 (centres unmarked) | -68.4%
74 | COc1ccc(OC)c(C2/C(=C(/O)c3ccc(C)cc3)C(=O)C(=O)N2Cc2ccco2)c1 (centres unmarked) | -7.22%
75 | O=C(COC(=O)c1cc(Cl)ccc1[N+](=O)[O-])NCc1ccc(Cl)cc1Cl | -11.8%
76 | CC(=O)N1CCC(=NNC(=O)CSc2cc(C)c(Br)cc2C)CC1 | 6.38%
77 | CCC(C)(C)C1CCC(=NNC(=S)Nc2ccccc2)CC1 (centres unmarked) | 11.4%
78 | CCCOc1ccc(OCCCCNC(C)CC)cc1.O=C(O)C(=O)O (centres unmarked) | -18.9%
79 | COc1ccc(CNC(=O)CCn2c(=O)oc3ccccc32)cc1 | -5.31%
80 | COc1ccc(C(=O)Nc2ccc(NC(C)=O)cc2)cc1S(=O)(=O)N1CCCCC1C (centres unmarked) | 1.47%
81 | COC(=O)c1c(C(=O)OC)c2cc(C)ccn2c1Cl | -24.9%
82 | O=C(NC1CCN(Cc2nnnn2CCc2ccccc2)CC1)c1ccccc1F | -3.18%
83 | Cc1nnc2ccc(-c3cccc(NC(=O)c4ccc(Cl)nc4)c3)nn12 | -56.7%
84 | C=CCN(C(=O)CCC(=O)Nc1cc(C)on1)C(C(=O)NC1CCCC1)c1ccc(Cl)cc1 (centres unmarked) | -56.3%
85 | N#Cc1nc(COc2ccccc2F)oc1NCCCn1ccnc1 | -42.5%
86 | COc1ccccc1C(CNc1ncnc2sc(C)c(C)c12)N(C)C (centres unmarked) | -55.4%
87 | O=C(NCCc1ccccc1)C1CCN(S(=O)(=O)N2CCC3(CC2)OCCO3)CC1 | -0.566%
88 | COc1ccc(NS(=O)(=O)c2cccc(C(=O)NNC(=O)CNC(=O)c3ccc(C)cc3)c2)cc1 | -2.64%
89 | CN(C)S(=O)(=O)c1cccc(NC(=O)COC(=O)CNC(=O)c2cccc([N+](=O)[O-])c2)c1 | -39.6%
90 | Cc1ccc2c(c1)nnn2C1CCN(CC(=O)N(c2ccccc2)c2ccccc2)CC1 | 11.4%
91 | CCOC(=O)NCN1C(=O)C2C3C=CC(C3)C2C1=O (centres unmarked) | -11.9%
92 | O=C(O)CCC(=O)NNc1nc(-c2ccccc2)c2cc(Cl)ccc2n1 | 14.4%
